Laboratory results reported in PubChem BioAssay AID1159580 (chemical genetic matrix, 2015).
Among all 5,500 compounds or so, about 2,000 (36%) were called active. About 18% were inconclusive and are not listed. Cut-off read from the data, not from the text of the source: active = normalized growth mostly below about 0.91 (no sharp cut-off); inconclusive = no clear call, values can overlap the other calls; inactive = mostly above about 0.92. The list shows a part of the results.

Experiment: chemical genetic growth profiling, strain panel (AID 1159580);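 note: tested at 20 µM; growth read once vehicle control cultures reached saturation at 30 °C; 1 = growth at the plate median or of vehicle wells; lower values mean less growth of the strain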
Details: growth OD

Measured: normalized growth

CCOC([O-])=Nc1c[n+](N2CCOCC2)no1
inactive: S. cerevisiae deletion strains, locus YJR075W, strain HOC1, active compounds read low 1.01 | S. cerevisiae deletion strains, locus YKL009W, strain mrt4, active compounds read low 1.05 | S. cerevisiae deletion strains, locus YKL068W, active compounds read low 0.993 | S. cerevisiae deletion strains, locus YKL085W, strain MDH1 (second series), active compounds read low 1.04 | S. cerevisiae deletion strains, locus YKL085W, strain MDH1, active compounds read low 1.04 | S. cerevisiae deletion strains, locus YKL160W, strain elf1, active compounds read low 0.984 | S. cerevisiae deletion strains, locus YKL190W, strain CNB1, active compounds read low 1.01 | S. cerevisiae deletion strains, locus YKR001C, strain vps1, active compounds read low 0.976 | S. cerevisiae deletion strains, locus YKR026C, strain gcn3, active compounds read low 0.994 | S. cerevisiae deletion strains, locus YKR091W, strain srl3, active compounds read low 0.995 | S. cerevisiae deletion strains, locus YLL001W, strain dnm1, active compounds read low 0.988 | S. cerevisiae deletion strains, locus YLL026W, active compounds read low 0.993 | S. cerevisiae deletion strains, locus YLL041C, strain sdh2, active compounds read low 0.988 | S. cerevisiae deletion strains, locus YLR027C, strain aat2, active compounds read low 0.997 | S. cerevisiae deletion strains, locus YLR039C, strain RIC1, active compounds read low 1.02 | S. cerevisiae deletion strains, locus YLR058C, strain SHM2, active compounds read low 1.01 | S. cerevisiae deletion strains, locus YLR102C, strain apc9, active compounds read low 0.999 | S. cerevisiae deletion strains, locus YLR113W, strain HOG1, active compounds read low 1.01 | S. cerevisiae deletion strains, locus YLR221C, strain rsa3, active compounds read low 0.985 | S. cerevisiae deletion strains, locus YLR258W, strain gsy2, active compounds read low 0.999 | S. cerevisiae deletion strains, locus YLR262C, strain YPT6 (second series), active compounds read low 1.01 | S. cerevisiae deletion strains, locus YLR262C, strain YPT6, active compounds read low 1.05 | S. cerevisiae deletion strains, locus YLR268W, strain sec22, active compounds read low 0.964 | S. cerevisiae deletion strains, locus YLR320W, strain mms22, active compounds read low 0.987 | S. cerevisiae deletion strains, locus YLR330W, strain CHS5, active compounds read low 1.01 | S. cerevisiae deletion strains, locus YLR342W, strain FKS1 (second series), active compounds read low 1.02 | S. cerevisiae deletion strains, locus YLR342W, strain FKS1, active compounds read low 1 | S. cerevisiae deletion strains, locus YLR357W, strain rsc2, active compounds read low 0.984 | S. cerevisiae deletion strains, locus YLR370C, strain arc18, active compounds read low 0.982 | S. cerevisiae deletion strains, locus YLR371W, strain rom2, active compounds read low 0.994 | S. cerevisiae deletion strains, locus YLR384C, strain iki3, active compounds read low 0.994 | S. cerevisiae deletion strains, locus YLR418C, strain cdc73, active compounds read low 0.993 | S. cerevisiae deletion strains, locus YML016C, strain PPZ1, active compounds read low 1.02 | S. cerevisiae deletion strains, locus YML032C, strain rad52, active compounds read low 0.984 | S. cerevisiae deletion strains, locus YML120C, strain ndi1, active compounds read low 0.994 | S. cerevisiae deletion strains, locus YML124C, strain tub3, active compounds read low 1 | S. cerevisiae deletion strains, locus YMR058W, strain fet3, active compounds read low 0.995 | S. cerevisiae deletion strains, locus YMR078C, strain ctf18, active compounds read low 0.996 | S. cerevisiae deletion strains, locus YMR125W, strain sto1, active compounds read low 1.01 | S. cerevisiae deletion strains, locus YMR129W, active compounds read low 0.994 | S. cerevisiae deletion strains, locus YMR205C, strain PFK2, active compounds read low 0.995 | S. cerevisiae deletion strains, locus YMR223W, strain ubp8, active compounds read low 0.998 | S. cerevisiae deletion strains, locus YMR231W, strain pep5, active compounds read low 0.994 | S. cerevisiae deletion strains, locus YMR263W, strain SAP30, active compounds read low 1.02 | S. cerevisiae deletion strains, locus YMR307W, strain GAS1, active compounds read low 1.04 | S. cerevisiae deletion strains, locus YNL067W, strain RPL9B, active compounds read low 1 | S. cerevisiae deletion strains, locus YNL071W, strain lat1, active compounds read low 1 | S. cerevisiae deletion strains, locus YNL128W, strain TEP1, active compounds read low 1.01 | S. cerevisiae deletion strains, locus YNL153C, strain GIM3, active compounds read low 1 | S. cerevisiae deletion strains, locus YNL183C, strain NPR1, active compounds read low 0.999 | S. cerevisiae deletion strains, locus YNL209W, strain ssb2, active compounds read low 0.993 | S. cerevisiae deletion strains, locus YNL233W, strain BNI4, active compounds read low 1.02 | S. cerevisiae deletion strains, locus YNL248C, strain rpa49, active compounds read low 0.992 | S. cerevisiae deletion strains, locus YNL250W, strain rad50, active compounds read low 0.982 | S. cerevisiae deletion strains, locus YNL271C, strain bni1, active compounds read low 0.981 | S. cerevisiae deletion strains, locus YNL298W, strain CLA4, active compounds read low 0.982 | S. cerevisiae deletion strains, locus YNL307C, strain MCK1, active compounds read low 1.01 | S. cerevisiae deletion strains, locus YNL322C, strain KRE1 (second series), active compounds read low 0.99 | S. cerevisiae deletion strains, locus YNL322C, strain KRE1, active compounds read low 1.01 | S. cerevisiae deletion strains, locus YNR049C, strain mso1, active compounds read low 0.988 | S. cerevisiae deletion strains, locus YNR052C, strain pop2, active compounds read low 0.989 | S. cerevisiae deletion strains, locus YOL006C, strain TOP1, active compounds read low 1.03 | S. cerevisiae deletion strains, locus YOL012C, strain htz1 0.747 | S. cerevisiae deletion strains, locus YOL147C, strain pex11, active compounds read low 0.978 | S. cerevisiae deletion strains, locus YOR001W, strain rrp6, active compounds read low 1.01 | S. cerevisiae deletion strains, locus YOR061W, strain CKA2, active compounds read low 1.02 | S. cerevisiae deletion strains, locus YOR069W, strain VPS5, active compounds read low 1.01 | S. cerevisiae deletion strains, locus YOR070C, strain gyp1, active compounds read low 0.994 | S. cerevisiae deletion strains, locus YOR080W, strain dia2, active compounds read low 0.997 | S. cerevisiae deletion strains, locus YOR083W, strain WHI5, active compounds read low 0.988 | S. cerevisiae deletion strains, locus YOR106W, strain vam3, active compounds read low 1.01 | S. cerevisiae deletion strains, locus YOR136W, strain idh2, active compounds read low 0.993 | S. cerevisiae deletion strains, locus YOR144C, strain elg1, active compounds read low 0.991 | S. cerevisiae deletion strains, locus YOR184W, strain ser1, active compounds read low 1 | S. cerevisiae deletion strains, locus YOR231W, strain MKK1, active compounds read low 1.01 | S. cerevisiae deletion strains, locus YOR265W, strain rbl2, active compounds read low 0.991 | S. cerevisiae deletion strains, locus YOR270C, strain vph1, active compounds read low 1.04 | S. cerevisiae deletion strains, locus YOR290C, strain snf2, active compounds read low 0.992 | S. cerevisiae deletion strains, locus YOR316C, strain cot1, active compounds read low 0.998 | S. cerevisiae deletion strains, locus YPL051W, strain arl3, active compounds read low 0.995 | S. cerevisiae deletion strains, locus YPL055C, strain LGE1, active compounds read low 1.04 | S. cerevisiae deletion strains, locus YPL078C, strain atp4, active compounds read low 1 | S. cerevisiae deletion strains, locus YPL106C, strain sse1, active compounds read low 0.963 | S. cerevisiae deletion strains, locus YPL240C, strain hsp82, active compounds read low 0.981 | S. cerevisiae deletion strains, locus YPL241C, strain CIN2, active compounds read low 1.01 | S. cerevisiae deletion strains, locus YPL256C, strain CLN2, active compounds read low 1.04 | S. cerevisiae deletion strains, locus YPR119W, strain clb2, active compounds read low 0.994 | S. cerevisiae deletion strains, locus YPR141C, strain kar3, active compounds read low 0.983 | S. cerevisiae deletion strains, locus YPR163C, strain tif3, active compounds read low 0.984 | S. cerevisiae deletion strains, locus YPR167C, strain met16, active compounds read low 1 | S. cerevisiae deletion strains, strain wtn01, active compounds read low 0.98 | S. cerevisiae strains, strain wild type, active compounds read low 1.02
